{
  "source": "PubChem BioAssay (NCI)",
  "note": "This is part of a sample that, as a whole, favours compounds with a hit. Of some 83,000 tested, about 20% had one in any assay.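 Step 1: grow cells in 96-well plates. Step 2: add test compound at a single concentration. Step 3: incubate 48 h. Step 4: record percent growth.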 Activity calls are given as the source filed them.",
  "data": [
    {"test_system": "HCC-2998 colon", "assay": "NCI-60 one-dose screen, 48 h (100 = growth as untreated, 0 = no growth, -100 = all killed)", "settings": "10 µM unless noted", "protocol": "Growth inhibition of the HCC-2998 human tumor cell line is measured as a screen for anti-cancer activity. Cells are grown in 96 well plates and exposed to the test compound for 48 hours. Compounds are tested at a single concentration, which is 10^-5 M for most compounds. The reported endpoint is percent growth (GI% or GIPRCNT), where numbers from 0 - 100% represent growth inhibition, and numbers from -100% - 0 represent cell death. For example, a value of 40 represents 60% growth inhibition. A value of 0 means no net growth occurred over the course of the experiment. A value of -40 indicates 40% of cells at the beginning of the experiment died by the end of the experiment. A value of -100 means all cells are dead at the end of the experiment.\nNCI-60 Human Tumor Cell Lines Screen was performed using the standard one-dose NCI protocol, which is described in more detail at https://dtp.cancer.gov/discovery_development/nci-60/default.htm.\nCompounds with GIPRCNT values below 10 were considered active. Activity score was based on GIPRCNT using the following formula: […]\nScore is 0 for GIPRCNT values of 100 or above, 50 for GIPRCNT values of 0, and 100 for GIPRCNT values of -100.", "values": [
      {"smiles": "CN[C@@H]1C(OC2[C@H](O[C@H]3[C@H](O)[C@@H](O)[C@H](N=C(N)N)[C@@H](O)[C@@H]3N=C(N)N)OC(C)[C@]2(O)CO)OC(CO)C(O)C1O", "note": "(stereo not given in full)", "growth": "97.5% (inactive)"},
      {"smiles": "C[N+]1(C)C2CC[C@@H]1CC(OC(=O)C(O)c1ccccc1)C2", "note": "(stereo not given in full)", "growth": "96.6% (inactive)"},
      {"smiles": "CC(C)OP(=O)(OC(C)C)c1ncc(-c2ccc(C(F)(F)F)cc2)c(NC2CCCCCC2)n1", "growth": "-87.6% [33.3 µM] (active)"},
      {"smiles": "CCSc1nc(Nc2ccc(S(=O)(=O)Nc3ccon3)cc2)c(C#N)c(-c2cccc(Br)c2)n1", "growth": "106% (inactive)"},
      {"smiles": "O=C(CNC(=O)c1cccc2ccccc12)Nc1ccccc1Oc1ccc(O)cc1", "growth": "55.6% [5 µM] (inactive)"},
      {"smiles": "COc1ccc(/C=C2\\CCc3ccccc3C2=O)cc1", "growth": "80.4% (inactive)"},
      {"smiles": "Clc1ccc(C2c3ccccc3-c3nccn32)c(Cl)c1", "note": "(stereo not given)", "growth": "99% (inactive)"},
      {"smiles": "COc1ccc(-c2nc3sc4c(c3c(=O)[nH]2)CCCCCC4)cc1", "growth": "80.9% (inactive)"},
      {"smiles": "CC(C)N(Cc1ccccc1)c1c(S)ssc1=S", "growth": "24.8% (inactive)"},
      {"smiles": "CCSc1ncc(Br)c(Sc2nc(N)nc3nc[nH]c23)n1", "growth": "41.4% (inactive)"},
      {"smiles": "Oc1ccccc1/C=N/N1CCCCCC1", "growth": "95.8% (inactive)"},
      {"smiles": "CCCCN=C(N)c1ccc(OCCSCCOc2ccc(C(N)=NCCCC)cc2)cc1", "growth": "59% (inactive)"},
      {"smiles": "CCCCCCCCCCCCCCCCCC1=NC(C)(CO)CO1", "note": "(stereo not given)", "growth": "98.3% (inactive)"},
      {"smiles": "CCOC(=O)c1sc(NC(=O)COc2ccc(/C=C3\\CCc4cc(OC)ccc4C3=O)cc2)nc1C", "growth": "104% (inactive)"},
      {"smiles": "Nc1ccccc1-c1ccn[nH]1", "growth": "97.2% (inactive)"},
      {"smiles": "COc1ccc2c(c1)[n+](=O)c(/C=C/C(=O)c1cc(OC)c(OC)c(OC)c1)c(C)n2[O-]", "growth": "112% (inactive)"},
      {"smiles": "Cc1cc(=O)oc2cc(OCCn3c(C)nn(-c4ccc(Cl)cc4)c3=O)ccc12", "growth": "46.7% (inactive)"},
      {"smiles": "CCCCCCCCCCN1CCC(N2CCCCC2)CC1", "growth": "14.8% (inactive)"},
      {"smiles": "Cc1cc(Cl)ccc1Nc1nc(C(F)(F)F)ccc1C(=O)N/N=C/c1ccc(Cl)cc1", "growth": "-13.3% (active)"},
      {"smiles": "COc1ccc2c(c1)sc1nc(-c3ccc(Br)cc3)cn12", "growth": "115% (inactive)"},
      {"smiles": "CC(=O)c1ccccc1NC(=O)C(C)(c1ccccc1)c1ccccc1", "growth": "108% (inactive)"},
      {"smiles": "CC(=O)Nc1ccc(C(=O)COc2cccc(/C=C3\\CCc4ccccc4C3=O)c2)cc1", "growth": "93.7% (inactive)"},
      {"smiles": "COc1ccc(C2=NN(C=O)C(c3cccc(Nc4ccnc5cc(Cl)ccc45)c3)C2)cc1", "note": "(stereo not given)", "growth": "57.8% (inactive)"},
      {"smiles": "Cc1cc(C)c2c(N)c3cccc(C)c3nc2n1", "growth": "-38.7% (active)"},
      {"smiles": "COc1c(Br)cc(C(c2cc(Br)c(OC)c(Br)c2)c2ccccc2C(=O)O)cc1Br", "growth": "97.8% (inactive)"},
      {"smiles": "O=C1/C=C/[C@@H](O)[C@@H]2C[C@@H](O)C[C@H]2/C=C/CCC[C@H](CO)O1", "growth": "-22.5% (active)"},
      {"smiles": "O=C(Nc1ccccc1)c1cc(-n2cnc([N+](=O)[O-])c2)cc(-n2cnc([N+](=O)[O-])c2)n1", "growth": "65.2% (inactive)"},
      {"smiles": "Nc1c(C(=O)Nc2cccc(Cl)c2)sc2nc3c(cc12)C(O)CCC3", "note": "(stereo not given)", "growth": "24.9% (inactive)"},
      {"smiles": "CCSCC1CC(O)(c2ccccc2)C(c2ccccc2)C(c2ccc(Cl)cc2)O1", "note": "(stereo not given)", "growth": "17.9% (inactive)"},
      {"smiles": "Nc1nc(NC2CC2)c2ncn(C3C=CC(CO)C3)c2n1", "note": "(stereo not given)", "growth": "103% (inactive)"},
      {"smiles": "O=C(/C=C(\\Nc1ccccc1)c1ccccc1)c1cn(-c2ccc([N+](=O)[O-])cc2)nn1", "growth": "103% (inactive)"},
      {"smiles": "N#Cc1c(-c2ccccc2)cc(-c2ccccc2)n(CCCCC(=O)O)c1=O", "growth": "95.6% (inactive)"},
      {"smiles": "CCCCCCCCCCCCCCCCNC(=O)Nc1ccc2ccccc2c1", "growth": "109% (inactive)"},
      {"smiles": "Nc1ccc2c(c1Br)Cc1ccccc1-2", "growth": "99.1% (inactive)"},
      {"smiles": "CC(C)Sc1nc(-c2ccc(Br)cc2)c(C#N)c(N2CCCCC2)n1", "growth": "121% (inactive)"},
      {"smiles": "CC(C)=CCNc1ncnc2c1ncn2C1OC(COP(=O)(O)O)C(O)C1O", "note": "(stereo not given)", "growth": "69.6% (inactive)"},
      {"smiles": "O=c1[nH]c(SCc2ccccc2)nc2nc(Nc3ccc(NC(=S)Nc4ccccc4)cc3)nc(-c3ccc(O)cc3O)c12", "growth": "98.6% (inactive)"},
      {"smiles": "Cc1ncc(C(=O)Nc2ccc(CN3CCN(C)CC3)c(C(F)(F)F)c2)cc1C#Cc1cncc2ncccc12", "growth": "74.5% (inactive)"},
      {"smiles": "CN1CCN(CCCCCN=c2cc3c(=O)n(CCCCCN4CCN(C)CC4)c(=O)c4c(NCCCCCN5CCN(C)CC5)cc5c(O)n(CCCCCN6CCN(C)CC6)c(=O)c2c5c4-3)CC1", "growth": "29.1% (inactive)"},
      {"smiles": "O=Cc1ccccc1C(=O)O", "growth": "98.1% (inactive)"}
    ]}
  ]
}
